Most compounds without a hit are left out; they make up all but 19% or so of the library.
HT1080 IDH1KD tx – kills HT-1080 cells with IDH1 knockdown | HT-1080 IDH1 knockdown viability, ATP luminescence, 48 h | Potency, µM (highest dose often 46.1 µM), for the others: top-dose activity, negative = toxicity, hits mostly cytotoxic | 360,000 tested, 2% active | AID 686971;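 note: 0% = DMSO wells and -100% = cell-free medium wells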
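In this qHTS, HT-1080 cells depleted of IDH1 are exposed for 48 h at 37 °C to compound titrations. Toxicity is scored from CellTiter-Glo luminescence, with DMSO as full viability and medium alone as none.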
TDP1 cell CPT – DT40-hTDP1 cell growth loss with CPT. chicken DT40 Tdp1-/-;hTDP1 cells + 20 nM CPT, ATP luminescence, 48 h. Potency, µM (titrated, usually from 46.2 µM), without a hit: top-dose activity change, negative = growth inhibition, actives largely listed as inhibitors. 420,000 tested, 12% active; note: nearly all actives have a fitted effect of over 55% in size
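Cell growth measured by CellTiter-Glo luminescence after a minimum 48 h, 37 C compound exposure with 20 nM CPT in Tdp1-knockout DT40 cells stably expressing hTDP1, seeded 400/well; qHTS titration format.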
KB-3-1 cytotox – KB-3-1 parental cell cytotoxicity; KB-3-1 viability, CellTiter-Glo ATP luminescence, 72 h; Potency, µM (series often up to 46.1 µM), most hits filed as cytotoxic; 400,000 tested, 1.4% active; AID 1347075; note: nearly all actives have a fitted effect of over 60% in size
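KB-3-1 parental drug-naive adenocarcinoma cells in DMEM/10% FBS, incubated 72 h at 37 C with pin-transferred compounds across a concentration series. Viability by CellTiter-Glo luminescence; concentration-response curves fitted after normalization.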
KB-V1 MDR tox – kills drug-selected multidrug resistant KB-V1 cells; KB-V1 MDR cells viability, CellTiter-Glo, 72 h; Potency, µM (titrated, usually from 46.1 µM), hits mostly cytotoxic; 400,000 tested, 3.4% active; AID 1347076; note: nearly all actives have a fitted effect of over 60% in size
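KB-V1 cells (P-gp-expressing MDR subline of KB-3-1) in phenol-red-free DMEM with 10% FBS were exposed to library compounds over a concentration series for 72 h at 37 degrees C. Viability read by CellTiter-Glo luminescence; concentration-effect curves fitted after normalization.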
DT40 TDP1 no CPT – qHTS for Inhibitors of human tyrosyl-DNA phosphodiesterase 1 (TDP1): qHTS in cells in absence of CPT. DT40 Tdp1-/- hTDP1 cells, no CPT, ATP luminescence, 48 h. Potency, µM (doses to about 46.2 µM), inactives show at the highest dose activity change, negative = growth inhibition, most hits filed as inhibitors. 420,000 tested, 15% active. AID 686978, 2013; note: nearly all actives have a fitted effect of over 55% in size
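Camptothecin absent (DMSO only). Human TDP1-complemented DT40 knockout cells, 400 cells/well, 37 °C for minimum 48 hr; ATP measured via CellTiter-Glo, 30 min dark incubation, luminescence.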
HT1080-NT tox – kills 2HG-producing HT-1080-NT fibrosarcoma cells; HT-1080-NT fibrosarcoma viability, CellTiter-Glo ATP luminescence, 48 h; Potency, µM (series often up to 46.1 µM), for the others: at the highest dose activity, negative = less viability, actives largely listed as cytotoxic; 360,000 tested, 1.6% active;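 note: NT is the 2HG producing partner of a matched IDH1 knockdown line; 0% = DMSO-treated cells and -100% = media-only wells without cells; nearly all actives have a fitted effect of over 55% in size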
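HT-1080-NT fibrosarcoma cells (2HG-overproducing), 750 cells/well in RPMI with 5% FBS, dosed after 2 h and incubated 48 h at 37C. CellTiter-Glo luminescence normalized to DMSO and no-cell wells; concentration-response curves fitted and classed.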
Active calls of the source: *; i = inactive; ? = inconclusive; / = no result given; [ ] = another dose, or the depositor's remark. Calls come from the whole dose curve; as a rule, active = well fitted curve in the direction sought with a large enough effect; inconclusive = small, poorly fitted or top-dose-only effect, or another doubt; inactive = no such curve, though single readings can be large; an effect the other way counts as inactive or inconclusive. Unless noted, % is set by controls: 0 for no effect and ±100 for the full control effect; potency is the fitted concentration of half-maximal effect.

SMILES	HT1080 IDH1KD tx	TDP1 cell CPT	KB-3-1 cytotox	KB-V1 MDR tox	DT40 TDP1 no CPT	HT1080-NT tox
CCOc1ccc(OCCC(=O)OCC(=O)NC2CCCCC2)cc1	-1%	-7%	i	i	-3%	-1%
CN(C)c1ccc(/C(=N\O)c2ccccc2)cc1	-14%	-8%	i	i	-17%	2%
COCCCNc1ccn2nc(-c3cccc(OCc4ccccc4)c3)cc2n1	?	?	i	i	7.3µM*	?
COc1ccccc1/C=C/C(=O)Oc1cccc2cccnc12	0%	?	i	i	16µM*	0%
C=CCc1c(C)nc2cc(-c3ccc(C)cc3)[nH]n2c1=O	1%	?	i	i	?	-1%
Cc1ccc(-n2[nH]c(C)c(/C=N/n3c(C)nc4ccccc4c3=O)c2=O)cc1	11µM*	6.5µM*	i	?	23µM*	18µM*
C=CCN(CC=C)c1ccc(/C=C/c2ccnc3ccccc23)cc1	/	18µM*	?	?	?	/
CC(C)(C)OC(=O)NCc1ccc(NC(=O)c2nc[nH]c2C(=O)NCCNC(=O)c2[nH]cnc2C(=O)Nc2ccc(CNC(=O)OC(C)(C)C)cc2)cc1	13µM*	15µM*	i	i	18µM*	12µM*
COc1ccc(N(CC(=O)NCCSc2ccccc2)S(C)(=O)=O)cc1	-7%	0%	?	i	-8%	-5%
O=C(CSc1nnc(C2CC2)n1C1CC1)c1cccs1	8%	1%	i	i	19%	12%
CSc1nnc(-c2ccccc2)c(-c2ccccc2)n1	5%	-20%	i	?	-10%	9%
CC(C)Cn1c(CN(C)Cc2ccccc2)nc2c1c(=O)n(C)c(=O)n2C	-5%	6.5µM*	i	i	7.3µM*	-1%
CN(C)c1ccc(/C=C/c2ccnc3ccc(N)cc23)cc1	/	18µM*	?	?	?	/
COc1cc2c(cc1OC)C(COc1cc(C)cc(C)c1)N(C(=O)C(C)(C)C)CC2 (stereo not given)	/	?	i	i	26µM*	/
CN(C)c1ccc(/C=C/c2ccnc3cc(Cl)cc(Cl)c23)cc1	/	?	i	i	?	/
CNC(=S)Nc1ccc(C(N)=O)cc1	19%	5%	i	?	-24%	?
COc1ccc(NC(=O)c2cccc3ccccc23)cc1	?	18µM*	?	?	21µM*	-26%
CC(=O)Nc1cccc(NC(=O)CSc2nnc3ccccn23)c1	12%	27%	i	i	1%	14%
O=C(c1ccccc1)C1CC=CCC1C(=O)c1ccccc1 (stereo not given)	-3%	-22%	i	i	-27%	-14%
CSc1nc(C)cc(-n2ccc(=O)[nH]c2=O)n1	1%	-1%	i	i	-2%	1%
CCC(=O)N1CCCC(C(=O)NS(=O)(=O)c2cc(C)c(Cl)cc2C)CC1 (stereo not given)	12%	14%	i	i	-3%	27%
CC1=C(C(=O)N(C)C)CC(CC(=O)NCC2CCCCC2)C(=O)N1Cc1ccc(F)cc1 (stereo not given)	24%	?	i	i	?	16%
COCCn1c(=O)c(-c2cc(F)cc(F)c2)nc2cnc(Oc3ccc(OC)cc3)nc21	/	-17%	/	/	?	/
COC(=O)c1cc2c(cc1NC(=O)c1cnn(-c3ccccc3)c1-n1cccc1)OCO2	/	-26%	i	i	-17%	/
COc1ccc(CCC(=O)OCC(=O)Nc2ccccc2)cc1	-1%	9%	i	i	-16%	0%
SMILES	HT1080 IDH1KD tx	TDP1 cell CPT	KB-3-1 cytotox	KB-V1 MDR tox	DT40 TDP1 no CPT	HT1080-NT tox
COc1cccc(C(=O)N2N=C(c3cccc(OC)c3)CC2(O)C(F)(F)F)c1 (stereo not given)	0%[9.24 µM]	?	i	i	?	-27%
C=CCOc1ccc2c(c1)C(=NO)c1cc(OCC=C)ccc1-2	-12%	?	?	?	23µM*	1%
Cc1[nH]nc2nc(SCC(=O)NCC3CCCO3)n(-c3ccc(Br)cc3)c(=N)c12 (stereo not given)	-5%	15µM*	i	i	?	-4%
COc1ccccc1C(=O)Oc1ccc2c(c1)O/C(=C\c1ccncc1)C2=O	?	-30%	i	i	13µM*	-24%
Cc1cc(C)c(OCCCNC2CCCC2)c(Br)c1	?	13µM*	?	?	7.3µM*	?
O=C1c2ccccc2NC(c2cccc(Cl)c2)N1N=C1CCCCCC1 (stereo not given)	8%	-5%	?	26µM*	-10%	15%
NCC12CC3CC(C1)CC(c1ccc(Cl)cc1)(C3)C2	?	6.5µM*	i	?	6.5µM*	23µM*
CC(=O)Nc1ccc(-c2csc(NC(=O)c3ccc(C)o3)n2)cc1	6%	13µM*	i	i	9.2µM*	13%
Cc1ccc(NC(=O)COC(=O)Cc2cccs2)cc1S(=O)(=O)N1CCOCC1	-3%	11%	i	i	-9%	6%
COc1ccc(Cl)cc1-c1cc(C(=O)NCc2ccccc2)[nH]n1	-28%	16µM*	i	i	21µM*	-30%
COc1ccccc1NC(=O)CSc1n[nH]c(-c2ccco2)n1	-4%	7%	i	?	-16%	-1%

Screening data: PubChem, National Center for Advancing Translational Sciences (NCATS)
